This is one part of a sample in which hits are shown more often than they occur.
PI4K2A inh – qHTS for small molecular inhibitors of PI4K2A; actives 0.13% (n = 420,000); purified PI4K2A, ADP-Glo luminescence, 1 h; active compounds read low; activity change, negative = inhibition, % at 76.9 µM; Phosphatidylinositol 4-kinase type 2-alpha (Homo sapiens), Q9BTU6; in the data active means activity change below about -50%; inconclusive means mostly about -30% to -49%;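 further: -100% = wells without enzyme as full effect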
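ADP-Glo luminescence measured ADP generated by PI4K2A enzyme (4 ug/mL before mixing) with 1.2 mM PI substrate (pre-mix) and 300 microM ATP (pre-mix). Tris pH7.5 buffer with MgCl2, Triton X-100; 1 h reaction at ambient temperature.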
Tb PGK inh – qHTS Assay to Find Inhibitors of Phosphoglycerate Kinase; Phosphoglycerate kinase, glycosomal (Trypanosoma brucei brucei), P07378; PGK/GAPDH coupled, Kinase-Glo luminescence, 60 min; Potency, µM (doses to about 57.5 µM), for inactives: top-dose activity change, negative = inhibition, actives largely listed as inhibitors; actives 0.043% (n = 380,000); AID 602233, 2012; active means well fitted inhibition curve with a large enough effect; inconclusive means small, poorly fitted or top-dose-only effect; inactive means no such curve, though single readings can be large or run the other way; further: potency means the concentration at half of the fitted maximal effect; nearly all actives have a fitted effect of over 60% in size
Target sequence (P07378 whole entry, looked up): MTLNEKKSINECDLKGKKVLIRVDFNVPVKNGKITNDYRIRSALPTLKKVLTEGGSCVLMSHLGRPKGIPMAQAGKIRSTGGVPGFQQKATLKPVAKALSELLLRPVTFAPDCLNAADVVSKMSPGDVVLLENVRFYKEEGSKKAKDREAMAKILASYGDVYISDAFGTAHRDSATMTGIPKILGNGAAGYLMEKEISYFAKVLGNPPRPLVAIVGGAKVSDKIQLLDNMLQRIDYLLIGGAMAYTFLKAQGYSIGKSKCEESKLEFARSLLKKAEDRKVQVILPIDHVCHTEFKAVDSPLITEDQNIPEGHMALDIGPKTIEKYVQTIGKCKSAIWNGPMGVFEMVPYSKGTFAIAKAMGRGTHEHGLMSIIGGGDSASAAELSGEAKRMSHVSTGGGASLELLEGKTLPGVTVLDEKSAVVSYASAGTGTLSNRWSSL
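Recombinant glycosomal PGK reaction used 1,3-bisphosphoglycerate generated in-well by GAPDH (100nM final) in 100mM TEA pH 7.6, 5mM MgCl2, 0.01% Tween-20. After 60 minutes at room temperature, ATP was read by Kinase-Glo Plus luminescence end-point.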
Pin1 inhibitor – qHTS Assay to Find Inhibitors of Pin1 | Peptidyl-prolyl cis-trans isomerase NIMA-interacting 1 (Homo sapiens), Q13526 | Pin1 FP peptide displacement, HiFluor488, 10 min | Potency, µM (series often up to 115 µM), inactives show at the top dose activity, negative = inhibition, usual class: inhibitors | actives 0.009% (n = 390,000) | AID 504891, 2011; active means well fitted inhibition curve with a large enough effect in the polarisation, with a control signal flat, not every such curve was filed as active; inconclusive means small, poorly fitted or top-dose-only effect, or effect the other way, or a change in a side signal; inactive means no such curve, though single readings can be large or run the other way; the % refers to the polarisation; further: potency means the concentration at half of the fitted maximal effect
PI5P4K alpha inh – qHTS for Inhibitors of phosphatidylinositol 5-phosphate 4-kinase (PI5P4K); Phosphatidylinositol 5-phosphate 4-kinase type-2 alpha (Homo sapiens), P48426; PI5P4Kalpha enzyme, ADP-Glo luminescence, 60 min; active compounds read low; max response, %; actives 1.2% (n = 330,000); AID 652105, 2013; active means max response of -50% or lower; inconclusive means between -30% and -50%; inactive means -30% or higher; further: value at the top dose of about 77 µM
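Controls without substrate or without enzyme flank wells where PI5P4Kalpha converts substrate using 5 microM ATP (final). Incubation lasts 60 minutes at room temperature; ADP formed is read by ADP-Glo luminescence.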
Numbers without * were called inactive; i = inactive; ? = inconclusive; . = no result shown; [ ] = dose if it differs, or a comment. Unless noted, on the % scale 0 is the no-effect control and ±100 the full control effect.

SMILES | PI4K2A inh | Tb PGK inh | Pin1 inhibitor | PI5P4K alpha inh
Cc1ccc(-c2nc(N)s[n+]2-c2ccccc2)cc1 | -6 | -3% | 7% | -80*
Cc1ccc(CN2C(=O)c3ccccc3Sc3ccc(C(=O)OCc4ccco4)cc32)cc1 | -1 | -10% | 3% | .
CCOC(=O)/C(C#N)=N/Nc1ccc(S(=O)(=O)N2CCc3ccccc32)cc1 | 0 | -5% | 5% | 1
CCn1c(NN)nc2sc3c(c2c1=O)CCC3 | -5 | -9% | 32% | -59*
COc1cc(OC)c2c(O)c3c(c(-c4c5c(c(O)c6c(OC)cc(OC)cc46)CO[C@@H](C)[C@H]5O)c2c1)[C@H](O)[C@H](C)OC3 | ? | -16% | ? | -90*
COc1ccccc1-c1cn[nH]c(=S)n1 | -5 | -1% | 2% | -70*
C/C(=C(\CCO)SS/C(CCO)=C(\C)N(C=O)Cc1cnc(C)nc1N)N(C=O)Cc1cnc(C)nc1N | -2 | . | . | .
CCCCNC(=S)NCCCN(Cc1ccc(Cl)c(Cl)c1)c1ccc(Br)cn1 | . | . | 12% | .
CNc1nc(-c2ccccc2)[n+](-c2ccc(C)cc2)s1 | -4 | i | 0% | -99*
COc1cc2c(cc1OC)-c1cc3ccc(OC)c(OC)c3c[n+]1CC2 | -6 | 0% | -3% | -8
CC/C=C(\C(=O)N[C@@H]1C(=O)N2C(C(=O)OCOC(=O)C(C)(C)C)=C(COC(N)=O)CS[C@H]12)c1csc(N)n1 | -11 | . | . | .
CC(=O)Nc1ccc(/C=N/NC(=O)c2cc(-c3ccco3)nc3ccccc23)cc1 | 1 | 2% | 34% | 0
COc1ccc(C2C3=C(N=CN(CCN4CCOCC4)C3N)Oc3ccccc32)cc1OC (centres undefined) | . | . | 2% | .
COc1cc(N(C)C)ccc1C=c1c2ccccc2n2c1cc(-c1ccccc1)[n+]2C | ? | ? | 61% | ?
O=S(=O)(NCCNc1nc(-c2ccco2)nc2ccccc12)c1ccccc1 | . | . | 0% | .
Cc1ccc(C(=O)Nc2nnc(CC(=O)N/N=C/c3ccc(O)c(O)c3)s2)cc1 | -16 | ? | ? | -58*
COc1cccc(Cn2ncc3c4sc(C)cc4n(C)c3c2=O)c1 | . | . | 2% | .
Cc1ccc(S(=O)(=O)/N=C2\C=C(Nc3ccc(O)cc3)C(=O)c3ccccc32)cc1 | ? | -23% | -8% | -15
O=c1c2c([N+](=O)[O-])cc([N+](=O)[O-])cc2sn1-c1ccc(Br)cc1 | -9 | 1% | -18% | -85*
COC(=O)c1ccccc1NC(=O)c1ccc(F)cc1F | . | . | 35% | .
C[C@H]1O[C@@H](O[C@H]2CC[C@@]3(C)[C@H](CC[C@@H]4[C@@H]3C[C@@H](O)[C@]3(C)[C@@H](C5=CC(=O)OC5)CC[C@]43O)C2)C[C@H](O)[C@@H]1O[C@H]1C[C@H](O)[C@H](O[C@H]2C[C@H](O)[C@H](O[C@@H]3O[C@H](CO)[C@@H](O)[C@H](O)[C@H]3O)[C@@H](C)O2)[C@@H](C)O1 | 0 | . | . | .
CC1=C(C(=O)Nc2ccccc2)C2(CCCCC2)C(C#N)=C(S)N1 | 10 | -4% | 20% | -58*
CC1=C(C(=O)OCc2ccccc2)C(c2ccc(Br)cc2)NC(=O)N1CCCCCC(=O)O (centres undefined) | 2 | -2% | -2% | -21
O=C(CCN1C(=O)/C(=C\c2ccco2)SC1=S)Nc1ccc(C(=O)O)c(O)c1 | -11 | -21% | ? | -74*
O=c1[nH]c(=S)c2[nH]c(=S)n(-c3ccccc3)c2[nH]1 | 10 | 6% | -4% | -84*
SMILES | PI4K2A inh | Tb PGK inh | Pin1 inhibitor | PI5P4K alpha inh
COc1cc(/C=C2\SC(c3ccccc3)=NC2=O)cc(Cl)c1O | -1 | -24% | 6% | -99*
O=C(NC1CCCC1)c1ccc2nc(-c3ccco3)c(-c3ccco3)nc2c1 | ? | -17% | . | -63*
C=CCNC(=O)NC(=O)COC(=O)/C=C/c1cccc([N+](=O)[O-])c1 | 0 | -9% | -2% | -83*
COc1ccc(-c2ccc3ncnc(NCC4CCCO4)c3c2)cc1OC (centres undefined) | . | . | -2% | .
CCc1nnc(NS(=O)(=O)c2ccc(Nc3ccc([N+](=O)[O-])c4nonc34)cc2)s1 | -26 | -26% | ? | -57*
O=C(N/N=C\C=C\c1ccco1)c1cncc(Br)c1 | -11 | -2% | ? | -53*
CCN=C1S/C(=C\c2ccc(-c3cccc(C(=O)O)c3)o2)C(=O)N1CC | -5 | -13% | 15% | -27
Cc1ccc(NC(=O)CCS(=O)(=O)c2ccc(Br)s2)c(Br)c1 | 0 | -12% | 9% | .
O=C1CCc2cc(S(=O)(=O)Nc3ccc4ncccc4c3)ccc2N1 | . | . | 7% | .
N#Cc1cnc2sc3ccccc3n2c1=N | -24 | -8% | -7% | -61*
O=C(Nc1ccc(N2CCCCC2)cc1)c1ccccn1 | -65* | ? | -4% | -24

Screening results as filed in PubChem.
